Reference: PubChem BioAssay AID1159580 (chemical genetic matrix, 2015)
“And” between values parts separate entries of the source, which are not always exact repeats. Identical values can stand only once. About 2,000 (36%) of roughly 5,500 compounds were called active. Inconclusive results (about 18%) are left out. No stated cut-off is given here; in the data, active means normalized growth mostly below about 0.91 (no sharp cut-off); inconclusive means no clear call, values can overlap the other calls; inactive means mostly above about 0.92. This is one part of the list. Where a SMILES comes first, the peptide text is derived from it. The star is where a group is joined. For = O=C*

Assay: chemical genetic growth profiling, strain panel (AID 1159580);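 further: tested at 20 µM; growth read once vehicle control cultures reached saturation at 30 °C; 1 = growth at the plate median or of vehicle wells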
Details: growth OD

Measured: normalized growth

CSCCC(NC=O)C(=O)NC(Cc1ccccc1)C(=O)O (stereo not drawn) (For-Met-Phe-OH; configuration not given here)
inactive: S. cerevisiae deletion strains, locus YAL013W, strain DEP1, stronger effect = lower value 1.02 | S. cerevisiae deletion strains, locus YBR021W, strain FUR4, stronger effect = lower value 1.04 | S. cerevisiae deletion strains, locus YBR229C, strain ROT2, stronger effect = lower value 1.01 | S. cerevisiae deletion strains, locus YCL029C, strain bik1, stronger effect = lower value 1.03 | S. cerevisiae deletion strains, locus YDL035C, strain GPR1, stronger effect = lower value 1.03 | S. cerevisiae deletion strains, locus YDL074C, strain BRE1, stronger effect = lower value 1.02 | S. cerevisiae deletion strains, locus YDL101C, strain DUN1, stronger effect = lower value 1.01 | S. cerevisiae deletion strains, locus YDL134C, strain PPH21, stronger effect = lower value 1.03 | S. cerevisiae deletion strains, locus YDL185W, strain tfp1, stronger effect = lower value 1.02 | S. cerevisiae deletion strains, locus YDL192W, strain arf1, stronger effect = lower value 1.02 | S. cerevisiae deletion strains, locus YDR101C, strain arx1, stronger effect = lower value 0.998 | S. cerevisiae deletion strains, locus YDR150W, strain NUM1, stronger effect = lower value 1.01 | S. cerevisiae deletion strains, locus YDR162C, strain NBP2, stronger effect = lower value 1.01 | S. cerevisiae deletion strains, locus YDR318W, strain mcm21, stronger effect = lower value 1.02 | S. cerevisiae deletion strains, locus YDR388W, stronger effect = lower value 1.02 | S. cerevisiae deletion strains, locus YDR502C, strain sam2, stronger effect = lower value 1.01 | S. cerevisiae deletion strains, locus YEL061C, strain CIN8, stronger effect = lower value 1.01 | S. cerevisiae deletion strains, locus YER110C, stronger effect = lower value 1.02 | S. cerevisiae deletion strains, locus YER155C, strain BEM2, stronger effect = lower value 1 | S. cerevisiae deletion strains, locus YER167W, strain BCK2, stronger effect = lower value 1 | S. cerevisiae deletion strains, locus YGL078C, strain dbp3, stronger effect = lower value 1.01 | S. cerevisiae deletion strains, locus YGL086W, strain mad1, stronger effect = lower value 1 | S. cerevisiae deletion strains, locus YGL248W, strain PDE1, stronger effect = lower value 1 | S. cerevisiae deletion strains, locus YGR135W, strain pre9, stronger effect = lower value 1.02 | S. cerevisiae deletion strains, locus YGR229C, strain SMI1, stronger effect = lower value 1.02 | S. cerevisiae deletion strains, locus YGR252W, strain gcn5, stronger effect = lower value 1.03 | S. cerevisiae deletion strains, locus YHR030C, strain SLT2, stronger effect = lower value 1.01 and 1.07 | S. cerevisiae deletion strains, locus YHR079C, strain IRE1 (second series), stronger effect = lower value 1.02 | S. cerevisiae deletion strains, locus YHR079C, strain IRE1, stronger effect = lower value 1.04 | S. cerevisiae deletion strains, locus YHR094C, strain hxt1, stronger effect = lower value 1.02 | S. cerevisiae deletion strains, locus YHR129C, strain ARP1, stronger effect = lower value 1 | S. cerevisiae deletion strains, locus YHR200W, strain rpn10, stronger effect = lower value 1.03 | S. cerevisiae deletion strains, locus YIL066C, strain RNR3, stronger effect = lower value 1.01 | S. cerevisiae deletion strains, locus YIL073C, strain SPO22, stronger effect = lower value 1.08 | S. cerevisiae deletion strains, locus YIL125W, strain kgd1, stronger effect = lower value 1.01 | S. cerevisiae deletion strains, locus YIR030C, strain dcg1, stronger effect = lower value 1.01 | S. cerevisiae deletion strains, locus YJL095W, strain BCK1, stronger effect = lower value 1 and 1.06 | S. cerevisiae deletion strains, locus YJL134W, strain LCB3, stronger effect = lower value 1 | S. cerevisiae deletion strains, locus YJL168C, strain set2, stronger effect = lower value 1.01 | S. cerevisiae deletion strains, locus YJL187C, strain SWE1 (second series), stronger effect = lower value 1.01 | S. cerevisiae deletion strains, locus YJR043C, strain POL32, stronger effect = lower value 1.01 | S. cerevisiae deletion strains, locus YJR066W, strain TOR1, stronger effect = lower value 1.01 | S. cerevisiae deletion strains, locus YKL009W, strain mrt4, stronger effect = lower value 1.02 | S. cerevisiae deletion strains, locus YKL068W, stronger effect = lower value 1.01 | S. cerevisiae deletion strains, locus YKL085W, strain MDH1 (second series), stronger effect = lower value 1.01 | S. cerevisiae deletion strains, locus YKL085W, strain MDH1, stronger effect = lower value 1.01 | S. cerevisiae deletion strains, locus YKL190W, strain CNB1, stronger effect = lower value 1.01 | S. cerevisiae deletion strains, locus YKR001C, strain vps1, stronger effect = lower value 1.02 | S. cerevisiae deletion strains, locus YLR039C, strain RIC1, stronger effect = lower value 1.06 | S. cerevisiae deletion strains, locus YLR058C, strain SHM2, stronger effect = lower value 1.01 | S. cerevisiae deletion strains, locus YLR102C, strain apc9, stronger effect = lower value 1.02 | S. cerevisiae deletion strains, locus YLR113W, strain HOG1, stronger effect = lower value 0.978 | S. cerevisiae deletion strains, locus YLR262C, strain YPT6, stronger effect = lower value 1.04 | S. cerevisiae deletion strains, locus YLR268W, strain sec22, stronger effect = lower value 1.02 | S. cerevisiae deletion strains, locus YLR330W, strain CHS5, stronger effect = lower value 1.01 | S. cerevisiae deletion strains, locus YLR342W, strain FKS1 (second series), stronger effect = lower value 1.03 | S. cerevisiae deletion strains, locus YLR371W, strain rom2, stronger effect = lower value 1.02 | S. cerevisiae deletion strains, locus YLR418C, strain cdc73, stronger effect = lower value 1.06 | S. cerevisiae deletion strains, locus YML016C, strain PPZ1, stronger effect = lower value 0.999 | S. cerevisiae deletion strains, locus YML032C, strain rad52, stronger effect = lower value 1.02 | S. cerevisiae deletion strains, locus YML124C, strain tub3, stronger effect = lower value 1.01 | S. cerevisiae deletion strains, locus YMR078C, strain ctf18, stronger effect = lower value 1.01 | S. cerevisiae deletion strains, locus YMR223W, strain ubp8, stronger effect = lower value 1.02 | S. cerevisiae deletion strains, locus YMR263W, strain SAP30, stronger effect = lower value 1.01 | S. cerevisiae deletion strains, locus YMR307W, strain GAS1, stronger effect = lower value 1.04 | S. cerevisiae deletion strains, locus YNL067W, strain RPL9B, stronger effect = lower value 1.02 | S. cerevisiae deletion strains, locus YNL128W, strain TEP1, stronger effect = lower value 1.04 | S. cerevisiae deletion strains, locus YNL183C, strain NPR1, stronger effect = lower value 0.989 | S. cerevisiae deletion strains, locus YNL233W, strain BNI4, stronger effect = lower value 1 | S. cerevisiae deletion strains, locus YNL250W, strain rad50, stronger effect = lower value 1.01 | S. cerevisiae deletion strains, locus YNL271C, strain bni1, stronger effect = lower value 1.02 | S. cerevisiae deletion strains, locus YNL298W, strain CLA4, stronger effect = lower value 1.03 | S. cerevisiae deletion strains, locus YNL307C, strain MCK1, stronger effect = lower value 1.03 | S. cerevisiae deletion strains, locus YNL322C, strain KRE1, stronger effect = lower value 1.01 | S. cerevisiae deletion strains, locus YNR052C, strain pop2, stronger effect = lower value 1.02 | S. cerevisiae deletion strains, locus YOL006C, strain TOP1, stronger effect = lower value 0.99 | S. cerevisiae deletion strains, locus YOL012C, strain htz1 0.63 | S. cerevisiae deletion strains, locus YOL147C, strain pex11, stronger effect = lower value 1.03 | S. cerevisiae deletion strains, locus YOR061W, strain CKA2, stronger effect = lower value 1 | S. cerevisiae deletion strains, locus YOR069W, strain VPS5, stronger effect = lower value 1.01 | S. cerevisiae deletion strains, locus YOR136W, strain idh2, stronger effect = lower value 1.02 | S. cerevisiae deletion strains, locus YOR144C, strain elg1, stronger effect = lower value 1.01 | S. cerevisiae deletion strains, locus YOR184W, strain ser1, stronger effect = lower value 1.02 | S. cerevisiae deletion strains, locus YOR231W, strain MKK1, stronger effect = lower value 1.02 | S. cerevisiae deletion strains, locus YOR316C, strain cot1, stronger effect = lower value 1.03 | S. cerevisiae deletion strains, locus YPL055C, strain LGE1, stronger effect = lower value 0.997 | S. cerevisiae deletion strains, locus YPL241C, strain CIN2, stronger effect = lower value 1 | S. cerevisiae deletion strains, locus YPL256C, strain CLN2, stronger effect = lower value 1.07 | S. cerevisiae deletion strains, locus YPR119W, strain clb2, stronger effect = lower value 1.01 | S. cerevisiae deletion strains, locus YPR141C, strain kar3, stronger effect = lower value 1.01 | S. cerevisiae deletion strains, locus YPR163C, strain tif3, stronger effect = lower value 1.01 | S. cerevisiae deletion strains, locus YPR167C, strain met16, stronger effect = lower value 1.03 | S. cerevisiae deletion strains, strain wtn01, stronger effect = lower value 1.04 | S. cerevisiae strains, strain wild type, stronger effect = lower value 1.01
